# D2 antagonist: antagonizes the human D2 dopamine receptor | AID 485344 | P14416 | HEK293 TREx D2 cells, calcium flux, dopamine EC80 | inhibition, % at 10 µM | actives 2% (n = 340,000); in the data active = inhibition above about 30%; inactive = below that, where a call was filed; also: 0% is about no effect
# Target sequence (P14416 whole entry, looked up): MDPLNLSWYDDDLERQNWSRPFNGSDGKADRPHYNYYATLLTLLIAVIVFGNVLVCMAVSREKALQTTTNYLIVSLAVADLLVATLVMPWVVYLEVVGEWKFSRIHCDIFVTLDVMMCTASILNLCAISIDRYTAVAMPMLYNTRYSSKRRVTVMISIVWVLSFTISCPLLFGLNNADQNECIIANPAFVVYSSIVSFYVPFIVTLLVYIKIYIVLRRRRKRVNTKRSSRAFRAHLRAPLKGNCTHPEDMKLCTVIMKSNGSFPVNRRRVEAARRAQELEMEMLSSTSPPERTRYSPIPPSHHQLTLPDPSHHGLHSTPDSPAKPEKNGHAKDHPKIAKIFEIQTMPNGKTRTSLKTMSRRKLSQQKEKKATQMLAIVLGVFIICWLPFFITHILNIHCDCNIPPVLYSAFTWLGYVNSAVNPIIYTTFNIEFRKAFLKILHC
#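 Compounds are added to dye-loaded, induced HEK293 T-REx cells coupled to calcium release via D2; after a 3 min kinetic read an EC80 dopamine stimulus is given and fluorescence is recorded for 3 more min.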
# D2 PAM-1: potentiates the human D2 dopamine receptor allosterically. AID 624464. DiscoveRx D2 beta-arrestin cells, luminescence, 90 min; 100% = 57 uM dopamine signal. potentiation, % (concentration not given with the values). actives 0.23% (n = 360,000); in the data active = potentiation above about 50%
#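 D2 cells co-treated with compound plus 50 nM dopamine (EC20) for 90 min at 37 deg C to detect potentiation. Beta-arrestin recruitment was read as enzyme-fragment luminescence after 1 h at ambient temperature. Full response was set by 57 uM dopamine.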
# D2 ag-1: activates the human D2 dopamine receptor | P14416 | HEK293 T-REx D2 cells, calcium flux agonist mode | activation, % at 2 µM | actives 0.53% (n = 340,000) | AID 485358;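 active = activation over 3 SD above normal in the single-dose calcium agonist read, cut at about 30% in these data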; also: 0% is about no effect
#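 Tetracycline-induced HEK293 T-REx cells with force-coupled D2 receptor, plated overnight at 30 C, loaded with no-wash calcium dye. After a 10 s baseline, compound was pin-added and calcium flux read kinetically for 180 s; calcium rises flagged agonists.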
# D2 PAM-2: positive allosteric modulators of human D2 dopamine receptor | HEK293 T-REx D2, calcium flux, EC20 dopamine potentiation | actives 0.34% (n = 340,000) | AID 485347 | potentiation, % at 10 µM | P14416;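 active = potentiation over 3 SD above the plate norm, cut at about 30% in these data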; also: 0% is about no effect
#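 Tetracycline-induced HEK293 T-REx cells force-coupled to calcium signalling expressed D2; compounds were pin-added after a 10 s baseline, read kinetically 180 s, then an EC20 dopamine challenge followed with a further 180 s calcium read.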
# D2 ag-2: activates the human D2 dopamine receptor; P14416; DiscoveRx PathHunter D2 beta-arrestin, luminescence, 90 min; 100% = 57 uM dopamine signal; activation, % (test concentration not listed); actives 0.084% (n = 360,000); AID 624465; in the data active = activation above about 40%
#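 DiscoveRx PathHunter D2 beta-arrestin cells (2,100/well) attached overnight, then compound-stimulated 90 min at 37 C in HBSS/10 mM HEPES/0.1% Tween-20 buffer; beta-galactosidase complementation read by luminescence after 1 h at ambient temperature. Dopamine 57 uM final (EC100) as control.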
# * marks the source's active call; other numbers are inactive results; ? = inconclusive; . = no result given. A selection: hits, their analogues and other compounds. The true share with any hit is near 2.4%.
SMILES,D2 antagonist,D2 PAM-1,D2 ag-1,D2 PAM-2,D2 ag-2
Cc1ccc(Cl)cc1N1CCN(C(=O)c2cn(C)c3ccc(S(=O)(=O)N4CCCC4)cc3c2=O)CC1,.,.,-0.3,-7.7,.
CCSc1oc(-c2ccco2)nc1S(=O)(=O)c1ccc(C)cc1,-2.2,-8.0,-1.4,33.6*,-4.2
Cc1ccc(Cl)cc1N1CCN(CC(O)COCc2ccco2)CC1 (stereo not given),97.4*,-35.1,-2.0,-24.1,-0.4
COC(=O)c1ccc(-c2ccc(/C=N/N3C(=O)C4C5C=CC(C6CC56)C4C3=O)o2)cc1 (stereo not given),0.6,-5.1,0.1,-2.5,-2.3
OC(CNCC#Cc1ccccc1)c1ccccc1 (stereo not given),39.1*,-11.2,20.4,-4.6,0.9
O=C(NCCCN1CCCCC1)c1ccc2c(c1)NC(=O)C(N1CCCCC1)S2 (stereo not given),46.9*,-47.8,-0.4,-21.1,-5.5
Cn1c(CCC(=O)O)nc2cc(S(=O)(=O)N3CCCCC3)ccc21,32.5*,-2.5,0.5,18.7,5.5
Cc1cccc(CNc2ccc(C(CC(N)=O)NC(=O)Cc3cccc4ccccc34)cc2[N+](=O)[O-])c1 (stereo not given),33.8*,-4.0,-0.5,1.8,-4.1
CCc1nn(CC(=O)NCCCN2CCN(C)CC2)c(=O)c2cc3sc(C)cc3n12,3.4,-15.6,1.4,1.5,-1.6
Cn1c(CN2CCN(c3ccc(Cl)cc3)CC2)nc2ccccc21,2.5,-20.5,0.2,-6.0,-2.3
CCc1ccc(NC(=O)C2CCN(S(=O)(=O)c3ccc4c(c3)NC(=O)C(C)S4)CC2)cc1 (stereo not given),4.9,-9.0,-0.1,8.5,-0.1
O=C(NCCNc1ccc([N+](=O)[O-])cc1)c1ccccc1Br,-19.6,-4.8,0.5,34.1*,-0.4
Clc1cccc(CSc2ccc(-c3cccs3)nn2)c1,.,.,0.0,3.7,.
CCOc1ccccc1NC(=O)CSc1nnc(N)s1,.,.,-2.4,.,.
Cc1ccc(CCNC(=O)c2ccc(CS(=O)(=O)c3ccc(Br)cc3)o2)cc1,.,.,.,0.5,.
O=C1CC(N2CCN(c3ccccc3)CC2)C(=O)N1c1cccc(Br)c1 (stereo not given),1.8,-3.6,0.9,36.7*,-5.8
Cc1nn(Cc2ccc([N+](=O)[O-])cc2)c(=O)n1-c1cccc(Cl)c1,32.5*,-2.8,-0.3,-2.3,5.1
COc1ccc2c(c1)CCC/C2=N\NC(=O)c1ccoc1C,37.7*,-26.1,-3.2,-1.7,-2.3
c1ccc(CNc2cnccn2)cc1,10.9,-3.0,-0.5,40.8*,0.8
Cc1cnc(CN2CCCC(C(=O)c3ccc4c5c(cccc35)CC4)C2)[nH]1 (stereo not given),7.5,-16.3,-1.3,-32.1,-3.5
COc1cccc(NC(=O)C(=O)NCCc2csc(-c3ccc(C)cc3)n2)c1,.,.,0.8,11.4,.
CCn1c(NCc2ccccn2)nc2c1c(=O)n(C)c(=O)n2C,0.8,13.5,0.0,63.4*,-1.2
COc1cccc(N2CCN(Cc3ncc(-c4ccccc4)o3)CC2)c1,48.1*,-17.0,-1.5,-27.7,-0.9
CC(NC(=O)c1ccco1)C(=O)NC(C)c1cc(F)c(Cl)cc1Cl (stereo not given),-2.7,-19.2,1.2,30.4*,-4.6
O=C(COc1ccccc1)NCC(c1ccco1)N1CCN(c2ccccc2F)CC1 (stereo not given),-0.3,-5.3,33.6*,-4.9,?
SMILES,D2 antagonist,D2 PAM-1,D2 ag-1,D2 PAM-2,D2 ag-2
Cc1cccc(Nc2nc3c(c(=O)n(C)c(=O)n3C)n2Cc2ccccc2)c1,8.3,-15.7,-1.3,45.6*,-4.7
CC1(C)Cc2cccc(OCC(O)CNCc3ccccn3)c2O1 (stereo not given),-0.5,-21.2,0.0,6.4,-0.6
CCn1c2c(c(=O)n3ncc(C(=O)Nc4cccc(Cl)c4C)c13)CN(Cc1ccc(OC)cc1)CC2,.,.,-0.7,3.3,.
CCOC(=O)c1c(NC(=O)Nc2cccc(Cl)c2)sc(C)c1C,-10.3,-2.4,0.3,-4.7,0.4
CCC1CCCCN1CCCNC(=O)c1ccc2c(c1)sc1nc(-c3ccc(F)cc3)cn12 (stereo not given),.,.,0.3,.,.
CCc1ccc2oc(C(=O)Nc3ccccc3C(=O)OC)cc(=O)c2c1,.,.,-0.4,-3.3,.
CCc1nnc2c3ccccc3nc(Nc3cc(C)cc(C)c3)n12,.,.,.,2.9,.

# Screening results from PubChem.
